Measurements: PubChem BioAssay (Tox21)
Records with an inconclusive call do not appear. Entries that show only a call come without a potency. More than one record can exist for a structure, and the calls need not agree. Active and inactive are the calls of the source. The call rests on the fitted dose curve; in most records, active means well fitted cell-killing curve with a large enough effect in the repeat runs; inconclusive means weak or mixed curves; inactive means flat fitted curve, though single readings scatter.

test: qHTS RealTime-Glo MT Cell Viability Assay in HepG2 cells - 16 hour (AID 1224885); settings: RealTime-Glo luminescence; series mostly up to 76.8 µM; activity change, negative = cytotoxic: at the top concentration; further: nearly all actives have a fitted effect of over 50% in size
Description: U.S. Tox21 Program National Center for Advancing Translational Sciences [NCATS] NIH Chemical Genomics Center [NCGC] U.S. Environmental Protection Agency [EPA] National Institutes of Environmental Health Sciences [NIEHS] National Toxicology Program [NTP] U.S. Food and Drug Administration [FDA] Tox21 Assay Overview: Measure of cell viability is critical in the cell-base assay. Analysis of cell viability is necessary for the characterization of cell responses to cytotoxic drugs and environmental stress. A RealTime-Glo MT Cell Viability Assay to monitor cell viability in real time of continues cell culture during 40 hours of compound treatment was used to screen Tox21 10K library compounds in HepG2 cells. The RealTime-Glo MT Cell Viability Assay is a nonlytic, homogeneous, bioluminescent method to measure cell viability in real time using a simple, plate-based method. The assay involves adding NanoLuc luciferase and a cell-permeant prosubstrate to cells in culture. Viable cells reduce the proprietary prosubstrate to generate a substrate for NanoLuc luciferase. This substrate diffuses from cells into the surrounding culture medium, where it is rapidly used by the NanoLuc Enzyme to produce a luminescent signal. The signal correlates with the number of viable cells, making the assay well suited for cytotoxicity studies.
Tox21 Assay Protocol Summary: The mixture of HepG2 cell suspension and reagents were dispensed at 600cells/6 ul/well in 1536-well tissue culture treated black solid bottom plates using a Multidrop dispenser. After the assay plates were incubated at a 37 C/5% CO2 incubator for 5 hours, 23 nL of compounds dissolved in DMSO, positive and negative controls was transferred to the assay plate by a pintool work station. The plates were incubated at 37 C for 40 hours. The luminescence intensity were measured at 0h, 8h, 16h, 24h, 32h and 40h time points using ViewLux plate reader during compound treatment.
Potency means the concentration at half of the fitted maximal effect.

Question: Which Potency does the source give for CN1CCOCC1 here?
Answer: The Potency was “inactive”.

Question: Which Potency does the source give for Cc1ccc(C(C)(C)C)cc1 here?
Answer: The Potency was “inactive”.

Question: Which Potency does the source give for Nc1ccc(O)c(N)c1 here?
Answer: The Potency was “inactive”.

Question: Which Potency does the source give for Cc1ccc(N)c([N+](=O)[O-])c1 here?
Answer: Its Potency is “inactive”.

Question: With CCCN1C=CN(C)C1 as the molecule, how does the Potency read?
Answer: The Potency was “inactive”.

Question: With Brc1nc2ccccc2s1 as the molecule, how does the Potency read?
Answer: The Potency was “inactive”.

Question: Which Potency does the source give for CCCCCCCCCCC(CO)CCCCCCCC (stereo not given) here?
Answer: The Potency was “inactive”.

Question: For O=C(O)c1cc(=O)[nH]c(=O)[nH]1, which Potency is on record?
Answer: The Potency was “inactive”.

Question: Which Potency does the source give for [O-]/[N+](=N\O)c1ccccc1 here?
Answer: Its Potency is “inactive”.

Question: With O=C(O)COCCN1CCN(C(c2ccccc2)c2ccc(Cl)cc2)CC1 (stereo not given) as the molecule, how does the Potency read?
Answer: Its Potency is “inactive”.

Question: For C=C[C@H]1CN2CC[C@H]1C[C@@H]2[C@@H](O)c1ccnc2ccc(OC)cc12, which Potency is on record?
Answer: The Potency was “inactive”.

Question: With CC(=O)[C@@]1(O)CC[C@H]2[C@@H]3C[C@H](C)C4=CC(=O)C=C[C@]4(C)[C@@]3(F)[C@@H](O)C[C@@]21C as the molecule, how does the Potency read?
Answer: Its Potency is “inactive”.

Question: With C=CCNCC=C as the molecule, how does the Potency read?
Answer: Its Potency is “inactive”.

Question: For C=CCCCCCCCCCC, which Potency is on record?
Answer: Its Potency is “inactive”.

Question: Which Potency does the source give for COc1cc([C@H]2Oc3cc([C@H]4Oc5cc(O)cc(O)c5C(=O)[C@@H]4O)ccc3O[C@@H]2CO)ccc1O here?
Answer: Its Potency is “inactive”.

Question: Which Potency does the source give for NC[C@H](O)c1ccc(O)c(O)c1 here?
Answer: Its Potency is “inactive”.

Question: With Nc1cc(Cl)c(N)c(Cl)c1 as the molecule, how does the Potency read?
Answer: Its Potency is “inactive”.

Question: Which Potency does the source give for C=CN1CCCC1=O here?
Answer: The Potency was “inactive”.

Question: With C[C@]12CC[C@@H]3c4ccc(O)cc4CC[C@H]3[C@@H]1CC[C@H]2O as the molecule, how does the Potency read?
Answer: The Potency was “inactive”.

Question: Which Potency does the source give for Nc1ccc2c(O)cc(S(=O)(=O)O)cc2c1 here?
Answer: Its Potency is “inactive”.

Question: With c1ccc2cc3ccccc3cc2c1 as the molecule, how does the Potency read?
Answer: Its Potency is “inactive”.

Question: For CCC(=O)O[C@H]1[C@H](O[C@@H]2[C@@H](C)[C@H](O[C@H]3C[C@@](C)(OC)[C@@H](O)[C@H](C)O3)[C@@H](C)C(=O)O[C@H](CC)[C@@](C)(O)[C@H](O)[C@@H](C)C(=O)[C@H](C)C[C@@]2(C)O)O[C@H](C)C[C@@H]1N(C)C, which Potency is on record?
Answer: Its Potency is “inactive”.

Question: Which Potency does the source give for CC(C)(C)c1cccc(C(C)(C)C)c1O here?
Answer: The Potency was “inactive”.

Question: With COc1ccc(-c2coc3cc(O)cc(O)c3c2=O)cc1 as the molecule, how does the “activity change, negative = cytotoxic” value read?
Answer: Its value is -20.1% (inactive).

Question: For c1ccc2c(c1)[nH]c1ccccc12, which Potency is on record?
Answer: The Potency was “inactive”.

Question: For C[N+](C)(C)CCO, which Potency is on record?
Answer: The Potency was “inactive”.

Question: For FC(F)(F)C(Cl)Br (stereo not given), which Potency is on record?
Answer: The Potency was “inactive”.

Question: With CC(C)(Oc1ccc(Cl)cc1)C(=O)O as the molecule, how does the Potency read?
Answer: The Potency was “inactive”.

Question: Which Potency does the source give for CCCCCC1C(=O)CCC1CC(=O)OC (stereo not given) here?
Answer: Its Potency is “inactive”.

Question: For O=C(CCCN1CCC(O)(c2ccc(Cl)cc2)CC1)c1ccc(F)cc1, which Potency is on record?
Answer: Its Potency is 49 µM (active) and inactive.

Question: Which “activity change, negative = cytotoxic” value does the source give for Oc1ccc(C(c2ccc(O)cc2)C(Cl)(Cl)Cl)cc1 here?
Answer: Its value is -5.9% (inactive).

Question: With O=C(O)CCCC(=O)O as the molecule, how does the Potency read?
Answer: The Potency was “inactive”.

Question: For CCC/C=C/C=O, which Potency is on record?
Answer: The Potency was “inactive”.

Question: Which Potency does the source give for COc1ccc(C(=O)c2ccccc2O)c(O)c1 here?
Answer: The Potency was “inactive”.

Question: For Cc1ccc2c(c1)C(=O)OC2=O, which Potency is on record?
Answer: Its Potency is “inactive”.

Question: For CC(=O)O[C@]1(C(C)=O)CC[C@H]2[C@@H]3C=C(C)C4=CC(=O)CC[C@]4(C)[C@H]3CC[C@@]21C, which “activity change, negative = cytotoxic” value is on record?
Answer: Its value is -20.9% [at 35.3 µM] (inactive).

Question: With OCCNCCO as the molecule, how does the Potency read?
Answer: The Potency was “inactive”.

Question: With CC/C=C\C/C=C\C/C=C\CCCCCCCC(=O)O as the molecule, how does the Potency read?
Answer: The Potency was “inactive”.

Question: For Cc1cccc(Nc2ccccc2C(=O)O)c1C, which Potency is on record?
Answer: The Potency was “inactive”.

Question: With ClC/C=C/CCl as the molecule, how does the Potency read?
Answer: The Potency was “inactive”.
